Records with an inconclusive call do not appear. The source made the active and inactive calls. Calls come from the whole dose curve; as a rule, active = well fitted inhibition curve with a large enough effect; inconclusive = small, poorly fitted or top-dose-only effect; inactive = flat fitted curve, though single readings scatter.
How the values were obtained:
[1] = qHTS profiling for inhibitors of Plasmodium falciparum proliferation (AID 504749);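 for activity, negative = inhibition: 0% = DMSO vehicle and full inhibition = artemisinin control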; for all read-outs here: nearly all actives have a fitted effect of over 60% in size; conditions: P. falciparum in erythrocytes, SYBR Green DNA, 72 h; for activity, negative = inhibition: at 28.7 µM (top of the series)
Method in brief: (§1)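 Quantitative HTS: compounds pinned into medium, infected erythrocytes added (0.3% parasitemia, 2.5% hematocrit), 72 h culture at 37 C under 5% CO2. Saponin/Triton lysis with SYBR Green I, overnight RT, then fluorescence read.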

3D7 = assay: as above; conditions: P. falciparum in erythrocytes, SYBR Green DNA, 72 h; series mostly up to 28.7 µM
Method in brief: as §1

ATS189 = assay: as above; conditions: P. falciparum in erythrocytes, SYBR Green DNA, 72 h; series mostly up to 28.7 µM
Method in brief: as §1

ATS95 = assay: as above; conditions: P. falciparum in erythrocytes, SYBR Green DNA, 72 h; series mostly up to 28.7 µM
Method in brief: as §1

C2A = assay: as above; conditions: P. falciparum in erythrocytes, SYBR Green DNA, 72 h; series mostly up to 28.7 µM
Method in brief: as §1

CP185 = assay: as above; conditions: P. falciparum in erythrocytes, SYBR Green DNA, 72 h; series mostly up to 28.7 µM
Method in brief: as §1

CP192 = assay: as above; conditions: P. falciparum in erythrocytes, SYBR Green DNA, 72 h; series mostly up to 28.7 µM
Method in brief: as §1

CP194 = assay: as above; conditions: P. falciparum in erythrocytes, SYBR Green DNA, 72 h; series mostly up to 28.7 µM
Method in brief: as §1

CP201 = assay: as above; conditions: P. falciparum in erythrocytes, SYBR Green DNA, 72 h; series mostly up to 28.7 µM
Method in brief: as §1

CP211 = assay: as above; conditions: P. falciparum in erythrocytes, SYBR Green DNA, 72 h; series mostly up to 28.7 µM
Method in brief: as §1

CP215 = assay: as above; conditions: P. falciparum in erythrocytes, SYBR Green DNA, 72 h; series mostly up to 28.7 µM
Method in brief: as §1

CP217 = assay: as above; conditions: P. falciparum in erythrocytes, SYBR Green DNA, 72 h; series mostly up to 28.7 µM
Method in brief: as §1

AS120 = assay: as above; conditions: P. falciparum in erythrocytes, SYBR Green DNA, 72 h; series mostly up to 28.7 µM
Method in brief: as §1

7G8 = assay: as above; conditions: P. falciparum in erythrocytes, SYBR Green DNA, 72 h; series mostly up to 28.7 µM
Method in brief: as §1

AA1029 = assay: as above; conditions: P. falciparum in erythrocytes, SYBR Green DNA, 72 h; series mostly up to 28.7 µM
Method in brief: as §1

CP203 = assay: as above; conditions: P. falciparum in erythrocytes, SYBR Green DNA, 72 h; series mostly up to 28.7 µM
Method in brief: as §1

CP191 = assay: as above; conditions: P. falciparum in erythrocytes, SYBR Green DNA, 72 h; series mostly up to 28.7 µM
Method in brief: as §1
Potency is the fitted concentration of half-maximal effect.

O=[N+]([O-])c1cccc(S(=O)(=O)NCCNS(=O)(=O)c2cccc([N+](=O)[O-])c2)c1
inactive: activity, negative = inhibition ([1]; parasite line A) -25.4% | Potency (3D7) | Potency (ATS189) | Potency (ATS95) | Potency (C2A) | Potency (CP185) | Potency (CP192) | Potency (CP194) | Potency (CP201) | Potency (CP211) | Potency (CP215) | Potency (CP217)

CC(=O)O[C@H]1C[C@@H]2CC[C@@H]3[C@H](CC[C@@]4(C)[C@H]3C[C@H]([N+]3(C)CCCCC3)[C@@H]4OC(C)=O)[C@@]2(C)C[C@@H]1N1CCCCC1
inactive: activity, negative = inhibition ([1]; parasite line B) -19.6% | Potency (3D7) | Potency (AS120) | Potency (CP194)

COC(=O)C(c1ccccc1Cl)N1CCc2sccc2C1 (configuration not stated)
inactive: Potency (C2A)
active: Potency (7G8) 10 µM

CC(C)(C)CC(C)(C)c1ccc(O)c(-n2nc3ccccc3n2)c1
active: Potency (7G8) 5.01 µM | Potency (AA1029) 12.6 µM
inactive: Potency (CP192) | Potency (CP194) | Potency (CP201) | Potency (CP203) | Potency (CP211) | Potency (CP215)

CC(C)[N+](C)(C)CC(O)COc1cccc2ccccc12 (configuration not stated)
inactive: Potency (AS120) | Potency (ATS189) | Potency (ATS95) | Potency (CP201) | Potency (CP203) | Potency (CP217)

CN1CCN(c2c(F)cc3c(=O)c(C(=O)O)cn4c3c2SCC4)CC1
inactive: activity, negative = inhibition ([1]; parasite line B) -29% | Potency (3D7) | Potency (CP192) | Potency (CP194) | Potency (CP201)

Oc1ccc(Cl)cc1Cc1cc(Cl)ccc1O
active: Potency ([1]; parasite line B) 11.2 µM | Potency (7G8) 11.2 µM | Potency (AA1029) 10 µM | Potency (AS120) 7.08 µM
inactive: Potency (3D7) | Potency (C2A) | Potency (CP192) | Potency (CP194) | Potency (CP211)

Cn1c(=O)c2[nH]c(Br)nc2n(C)c1=O
inactive: activity, negative = inhibition ([1]; parasite line B) -4.72% | Potency (3D7) | Potency (7G8) | Potency (AS120) | Potency (ATS189) | Potency (ATS95) | Potency (C2A) | Potency (CP185) | Potency (CP191) | Potency (CP192) | Potency (CP194) | Potency (CP201) | Potency (CP203) | Potency (CP211) | Potency (CP215) | Potency (CP217)

O=C(NC1CCN(CCc2c[nH]c3ccccc23)CC1)c1ccccc1
inactive: activity, negative = inhibition ([1]; parasite line B) -5.78% | Potency (AS120) | Potency (ATS189) | Potency (ATS95) | Potency (C2A) | Potency (CP185) | Potency (CP192) | Potency (CP194) | Potency (CP201) | Potency (CP211) | Potency (CP215) | Potency (CP217)
active: Potency (7G8) 10 µM | Potency (CP191) 8.91 µM

Cc1cc2c(OCC(CNC(C)(C)C)OC(=O)c3ccccc3)cccc2[nH]1 (configuration not stated)
inactive: Potency (CP185) | Potency (CP192) | Potency (CP194) | Potency (CP201) | Potency (CP211) | Potency (CP217)

Source: PubChem BioAssay (NCATS)
